According to PubChem BioAssay AID1159580 (chemical genetic matrix, 2015):
Hit rate of the full screen: of about 5,500 compounds, about 2,000 (36%) were called active. About 18% were inconclusive and are not listed. No stated cut-off is given here; in the data, active means normalized growth mostly below about 0.91 (no sharp cut-off); inconclusive means no clear call, values can overlap the other calls; inactive means mostly above about 0.92. This is one part of the list.

Assay: chemical genetic growth profiling, strain panel (AID 1159580);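 further: tested at 20 µM; growth read once vehicle control cultures reached saturation at 30 °C; 1 = growth at the plate median or of vehicle wells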
Details: S. cerevisiae deletion strains, growth OD
[1] = locus YDR150W, strain NUM1, stronger effect = lower value
[2] = locus YNL153C, strain GIM3, stronger effect = lower value
[3] = locus YPL241C, strain CIN2, stronger effect = lower value

Measured: normalized growth

Cc1ccc([N+](=O)[O-])cc1S(=O)(=O)N(C)C
inactive: locus YAL040C, strain CLN3, stronger effect = lower value 0.984 | locus YCL061C, strain MRC1 (second series), stronger effect = lower value 1 | [1] 1.03 | locus YDR363W, strain ESC2, stronger effect = lower value 0.972 | locus YER002W, strain NOP16, stronger effect = lower value 1 | [2] 0.846 | locus YNL175C, strain NOP13, stronger effect = lower value 0.996 | locus YNL197C, strain WHI3, stronger effect = lower value 0.926 | locus YNL224C, strain SQS1, stronger effect = lower value 0.979 | locus YOR083W, strain WHI5 (second series), stronger effect = lower value 0.955 | [3] 0.998

CN1c2ccccc2C(=O)NC1c1ccc([N+](=O)[O-])s1 (stereo not drawn)
inactive: locus YAL013W, strain DEP1, stronger effect = lower value 1 | locus YBR229C, strain ROT2, stronger effect = lower value 0.988 | locus YDL101C, strain DUN1, stronger effect = lower value 1.02 | [1] 1 | locus YEL061C, strain CIN8, stronger effect = lower value 0.967 | locus YGR078C, strain PAC10, stronger effect = lower value 1.02 | locus YGR229C, strain SMI1, stronger effect = lower value 0.989 | locus YHR030C, strain SLT2, stronger effect = lower value 1 | locus YHR087W, strain rtc3, stronger effect = lower value 0.991 | locus YJL187C, strain SWE1, stronger effect = lower value 0.996 | locus YJR043C, strain POL32, stronger effect = lower value 1.01 | locus YJR075W, strain HOC1, stronger effect = lower value 1.02 | locus YLR039C, strain RIC1, stronger effect = lower value 1.02 | locus YLR058C, strain SHM2 (second series), stronger effect = lower value 0.995 | locus YLR085C, strain ARP6, stronger effect = lower value 1.03 | locus YLR262C, strain YPT6, stronger effect = lower value 1.05 | locus YML094W, strain GIM5, stronger effect = lower value 0.989 | locus YMR219W, strain ESC1, stronger effect = lower value 0.995 | locus YMR263W, strain SAP30, stronger effect = lower value 1 | locus YMR307W, strain GAS1, stronger effect = lower value 1.01 | [2] 1.02 | locus YNL298W, strain CLA4 (second series), stronger effect = lower value 1.01 | locus YNL322C, strain KRE1, stronger effect = lower value 0.995 | locus YNR030W, strain Alg12, stronger effect = lower value 0.988 | locus YPL055C, strain LGE1, stronger effect = lower value 0.971 | [3] 1 | locus YPR135W, strain CTF4, stronger effect = lower value 1.05
